Laboratory results from PubChem BioAssay (NCATS).
Values joined by “and” are separate entries in the source; they are usually repeats but may differ in a detail not shown here. Equal entries are not always repeated. Records with an inconclusive call do not appear. Active and inactive are the calls of the source. Unless noted, calls come from the whole dose curve; as a rule, active = well fitted curve in the direction sought with a large enough effect; inconclusive = small, poorly fitted or top-dose-only effect, or another doubt; inactive = no such curve, though single readings can be large; an effect the other way counts as inactive or inconclusive.

How the values were obtained:
[1] = qHTS drug screen for cell cycle checkpoint inhibitors in PARPi-resistant BRCA-mutant ovarian cancer cell lines. (AID 1963452; calls by dose curve); settings: PEO1/OlaR viability, CellTiter-Glo luminescence, 96 h, stronger effect = lower value
Outline: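 PEO1, PEO4 and PEO1/OlaR ovarian cancer cells, 600 per well, exposed 96 h at 37C to a dilution series. Viability read by CellTiter-Glo luminescence, normalized to DMSO and empty wells; activity summarized as Z-AUC.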

[2] = qHTS profiling for inhibitors of Plasmodium falciparum proliferation (AID 504749); note: potency is the fitted concentration of half-maximal effect;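 for activity, negative = inhibition: 0% = DMSO vehicle and full inhibition = artemisinin control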; for all read-outs here: nearly all actives have a fitted effect of over 60% in size; settings: P. falciparum in erythrocytes, SYBR Green DNA, 72 h; for activity, negative = inhibition: at 28.7 µM (top of the series)
Outline: (§1)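 Readout was DNA-dye fluorescence from lysed cultures, ex 485/em 535 nm. Parasitized red cells had grown 72 h with compound; data scaled between 0.29 uM artemisinin and DMSO wells and corrected using vehicle-only plates.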

3D7 = assay: as above; settings: P. falciparum in erythrocytes, SYBR Green DNA, 72 h; series mostly up to 28.7 µM
Outline: as §1

7G8 = assay: as above; settings: P. falciparum in erythrocytes, SYBR Green DNA, 72 h; series mostly up to 28.7 µM
Outline: as §1

AA1029 = assay: as above; settings: P. falciparum in erythrocytes, SYBR Green DNA, 72 h; series mostly up to 28.7 µM
Outline: as §1

AS120 = assay: as above; settings: P. falciparum in erythrocytes, SYBR Green DNA, 72 h; series mostly up to 28.7 µM
Outline: as §1

ATS189 = assay: as above; settings: P. falciparum in erythrocytes, SYBR Green DNA, 72 h; series mostly up to 28.7 µM
Outline: as §1

ATS95 = assay: as above; settings: P. falciparum in erythrocytes, SYBR Green DNA, 72 h; series mostly up to 28.7 µM
Outline: as §1

C2A = assay: as above; settings: P. falciparum in erythrocytes, SYBR Green DNA, 72 h; series mostly up to 28.7 µM
Outline: as §1

CP185 = assay: as above; settings: P. falciparum in erythrocytes, SYBR Green DNA, 72 h; series mostly up to 28.7 µM
Outline: as §1

CP191 = assay: as above; settings: P. falciparum in erythrocytes, SYBR Green DNA, 72 h; series mostly up to 28.7 µM
Outline: as §1

[3] = target: Cytochrome P450 2C9 (Homo sapiens) (UniProt P11712); assay: qHTS for inhibitors of CYP2C9 against the NCATS DSHEA and TCM libraries (AID 1919973); settings: recombinant CYP2C9 enzyme activity, luminescence; series mostly up to 34.1 µM;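 note: luminogenic pro-luciferin CYP2C9 substrate turned into luciferin with NADPH regeneration; % is set by controls: 0 for no effect and ±100 for the full control effect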
Outline: (§2)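 Light output from converted D-luciferin reports remaining CYP activity. Compounds preincubate with enzyme and substrate for 15 min; NADPH regeneration (1x final) runs the reaction for 30-45 min.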

[4] = KB-3-1 P-gp reporter qHTS against the NCATS DSHEA and TCM libraries (AID 1919975); settings: KB-3-1 parental cells, CellTiter-Glo luminescence viability, 72 h; series mostly up to 26.1 µM; note: 0% is about no effect
Outline: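 Parental KB-3-1 cells, 500 cells/well, in DMEM with 10% FBS, exposed 72 h at 37 C to compounds in concentration-response. Viability read by CellTiter-Glo luminescence after 30 min at room temperature.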

[5] = qHTS Counterscreen for compound interference against the NCATS DSHEA and TCM libraries (AID 1919978); settings: firefly luciferase detection reagent interference, luminescence;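 note: compounds preincubated with 1 µM D-luciferin or buffer before detection reagent; % of control where 0% means no effect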
Outline: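 Firefly luciferase detection reagent was added after compounds (19.5 nM–39.8 uM final) had been incubated 15 min at room temperature with 1 uM D-luciferin or with 100 mM phosphate buffer alone. Luminescence was read after 30 min at room temperature.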

[6] = Dual reporter qHTS for agonist of Pregnane X Receptor (hPXR) against the NCATS DSHEA and TCM libraries: Fluorescence readout (AID 1920058); settings: PXR dual reporter cells; series mostly up to 40 µM; note: 0% is about no effect
Outline: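 Measures viability of the PXR reporter HepG2 line by protease-substrate fluorescence (405/540 nm), taken 1 h after CellTiter-Fluor addition. Substances are tested as concentration series over a ~24 h exposure, with rifampicin as agonist control.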

[7] = target: Nuclear receptor subfamily 1 group I member 2 (Homo sapiens) (UniProt O75469); assay: Dual reporter qHTS for agonist of Pregnane X Receptor (hPXR) against the NCATS DSHEA and TCM libraries: Luminescence readout (AID 1920059); settings: hPXR dual reporter cells, luciferase luminescence agonist; series mostly up to 40 µM; note: 0% is about no effect
Outline: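 hPXR-Luc HepG2 cells, 2000/well in 5% charcoal-stripped FBS medium, attached 5 h, then exposed 24 h at 37C to compounds. Viability by CellTiter-Fluor, then luciferase luminescence with ONE-Glo.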

[8] = target: Nuclear receptor subfamily 1 group I member 2 (Homo sapiens) (UniProt O75469); assay: Dual reporter qHTS for antagonist of Pregnane X Receptor (hPXR) against the NCATS DSHEA and TCM libraries: Luminescence Readout (AID 1920060); settings: hPXR dual reporter cells, luciferase luminescence, antagonist mode; series mostly up to 40 µM;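 note: HepG2 cells carrying hPXR luciferase reporter stimulated with rifampicin at 2 µM; 0% is about no effect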
Outline: (§3)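 HepG2 hPXR-Luc, 2000 cells/well, charcoal-stripped FBS medium; 5 h attach; RIF 2 uM final; 24 h 37C/5% CO2; CellTiter-Fluor 1 h, fluor 405/540; ONE-Glo 30 min RT, lum.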

[9] = Dual reporter qHTS for antagonist of Pregnane X Receptor (hPXR) against the NCATS DSHEA and TCM libraries: Fluorescence Readout (AID 1920061); settings: PXR dual reporter cells, antagonist mode; series mostly up to 40 µM; note: 0% is about no effect
Outline: as §3

[10] = target: Cytochrome P450 2C19 (Homo sapiens) (UniProt P33261); assay: qHTS for inhibitors of CYP2C19 against the NCATS DSHEA and TCM libraries (AID 1919974); settings: CYP2C19 enzyme inhibition, luminescence qHTS; series mostly up to 34.1 µM;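 note: luminescence from luciferin released by CYP2C19 oxidation of a pro-luciferin substrate; % is set by controls: 0 for no effect and ±100 for the full control effect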
Outline: as §2

[11] = target: Cytochrome P450 1A2 (Homo sapiens) (UniProt P05177); assay: qHTS for inhibitors of CYPIA2 against the NCATS DSHEA and TCM libraries (AID 1919976); settings: recombinant CYP1A2 enzyme activity, luminescence; series mostly up to 37 µM;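 note: light from luciferin formed by CYP1A2 from a pro-luciferin substrate; % is set by controls: 0 for no effect and ±100 for the full control effect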
Outline: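 In this quantitative HTS, inhibition of recombinant human CYP1A2 was measured as loss of luciferin-derived luminescence. Turnover ran 30-45 min at RT after NADPH regeneration solution was added.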

[12] = measured here: PEO1 parental Z-AUC

Nuclear receptor subfamily 1 group I member 2 (Homo sapiens), sequence (O75469 whole entry, looked up): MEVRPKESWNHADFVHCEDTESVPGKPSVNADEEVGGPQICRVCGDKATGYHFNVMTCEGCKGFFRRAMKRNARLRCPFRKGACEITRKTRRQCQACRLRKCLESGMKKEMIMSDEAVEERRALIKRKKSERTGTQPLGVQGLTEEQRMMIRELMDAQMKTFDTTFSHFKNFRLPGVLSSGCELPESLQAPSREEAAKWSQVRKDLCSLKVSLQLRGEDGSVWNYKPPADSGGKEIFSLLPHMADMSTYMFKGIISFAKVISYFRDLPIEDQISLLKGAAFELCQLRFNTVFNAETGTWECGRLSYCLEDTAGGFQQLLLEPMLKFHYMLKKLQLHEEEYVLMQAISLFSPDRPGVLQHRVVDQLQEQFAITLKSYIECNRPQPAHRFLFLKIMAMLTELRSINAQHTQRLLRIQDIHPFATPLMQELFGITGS
Cytochrome P450 2C9 (Homo sapiens), sequence (P11712 whole entry, looked up): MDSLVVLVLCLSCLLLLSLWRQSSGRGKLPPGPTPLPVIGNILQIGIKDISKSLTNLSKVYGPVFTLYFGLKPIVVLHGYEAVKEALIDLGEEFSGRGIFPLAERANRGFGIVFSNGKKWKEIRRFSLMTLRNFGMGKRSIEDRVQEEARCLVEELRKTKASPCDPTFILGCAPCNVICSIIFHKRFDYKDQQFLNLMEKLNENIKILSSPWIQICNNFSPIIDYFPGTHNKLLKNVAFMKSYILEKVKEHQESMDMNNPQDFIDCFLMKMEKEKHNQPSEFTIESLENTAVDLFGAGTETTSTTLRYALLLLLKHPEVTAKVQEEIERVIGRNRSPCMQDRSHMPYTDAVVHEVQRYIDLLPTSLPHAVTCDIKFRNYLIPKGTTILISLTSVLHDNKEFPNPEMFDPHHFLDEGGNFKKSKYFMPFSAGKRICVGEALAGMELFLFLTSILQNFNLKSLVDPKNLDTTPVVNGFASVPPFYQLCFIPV
Cytochrome P450 1A2 (Homo sapiens), sequence (P05177 whole entry, looked up): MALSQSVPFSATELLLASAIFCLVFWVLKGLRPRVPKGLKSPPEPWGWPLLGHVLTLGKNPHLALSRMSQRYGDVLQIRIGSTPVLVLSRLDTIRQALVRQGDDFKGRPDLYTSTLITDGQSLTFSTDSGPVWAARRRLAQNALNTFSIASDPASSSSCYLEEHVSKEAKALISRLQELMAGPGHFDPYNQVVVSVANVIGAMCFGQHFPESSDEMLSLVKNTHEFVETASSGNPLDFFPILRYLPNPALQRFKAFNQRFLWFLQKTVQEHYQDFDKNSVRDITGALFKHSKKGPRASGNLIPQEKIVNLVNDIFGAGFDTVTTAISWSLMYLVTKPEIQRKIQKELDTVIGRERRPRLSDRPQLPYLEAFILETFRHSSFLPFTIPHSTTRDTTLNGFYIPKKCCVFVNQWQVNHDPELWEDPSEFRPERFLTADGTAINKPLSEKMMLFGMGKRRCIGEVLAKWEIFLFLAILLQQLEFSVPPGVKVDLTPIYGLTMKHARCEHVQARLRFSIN
Cytochrome P450 2C19 (Homo sapiens), sequence (P33261 whole entry, looked up): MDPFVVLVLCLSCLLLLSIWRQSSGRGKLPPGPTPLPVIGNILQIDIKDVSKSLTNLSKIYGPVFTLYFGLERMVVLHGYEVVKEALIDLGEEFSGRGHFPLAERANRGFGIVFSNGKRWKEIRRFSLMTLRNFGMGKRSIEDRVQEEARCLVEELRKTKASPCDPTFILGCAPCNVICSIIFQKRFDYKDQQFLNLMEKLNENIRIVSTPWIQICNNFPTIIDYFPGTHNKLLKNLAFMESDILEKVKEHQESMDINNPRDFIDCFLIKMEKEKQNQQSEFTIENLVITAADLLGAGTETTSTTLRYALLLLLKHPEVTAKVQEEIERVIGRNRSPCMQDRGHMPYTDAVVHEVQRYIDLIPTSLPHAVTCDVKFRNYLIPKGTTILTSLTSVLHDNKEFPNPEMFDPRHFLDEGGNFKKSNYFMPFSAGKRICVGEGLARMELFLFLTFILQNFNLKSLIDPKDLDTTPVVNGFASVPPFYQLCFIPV

CC1=C(/C=C/C(C)=C/C=C/C(C)=C/C(=O)O)C(C)(C)CCC1
0.421: Z-AUC ([1]; measured here: PEO4 Z-AUC)
0.0467: Z-AUC [1, 12]
inactive: Z-AUC [1] -0.215 | activity, negative = inhibition ([2]; parasite line A) 11.8% | activity, negative = inhibition ([2]; parasite line B) -26.7% | Potency (3D7) | Potency (7G8) | Potency (AA1029) | Potency (AS120) | Potency (ATS189) | Potency (ATS95) | Potency (C2A) | Potency (CP185) | Potency (CP191)

C[C@H]1O[C@@H](n2cc(F)c(=O)[nH]c2=O)[C@H](O)[C@@H]1O
1.13: Z-AUC [1, 12]
1.52: Z-AUC ([1]; measured here: PEO4 Z-AUC)
inactive: Z-AUC [1] 0.97 | activity, negative = inhibition ([2]; parasite line A) 3.03% | activity, negative = inhibition ([2]; parasite line B) 4.84% | Potency (3D7) | Potency (7G8) | Potency (AA1029) | Potency (AS120) | Potency (ATS189) | Potency (ATS95) | Potency (C2A) | Potency (CP185) | Potency (CP191)

COc1ccc2[nH]c(S(=O)Cc3ncc(C)c(OC)c3C)nc2n1 (stereo not given)
-0.26: Z-AUC [1, 12]
0.544: Z-AUC ([1]; measured here: PEO4 Z-AUC)
active: Potency ([2]; parasite line B) 10 µM | Potency (3D7) 10 µM | Potency (7G8) 11.2 µM | Potency (AS120) 8.91 µM
inactive: Z-AUC [1] -1.06

NC(N)=NCCC[C@H](N)C(=O)O
inactive: outcome [3] | outcome [4] | max response [5] -2.87% | outcome [6] | outcome [7] | outcome [8] | outcome [9]

O=C(O)COc1nn(Cc2ccccc2)c2ccccc12
inactive: activity, negative = inhibition ([2]; parasite line A) 1.43% | activity, negative = inhibition ([2]; parasite line B) 10.4% | Potency (3D7) | Potency (7G8) | Potency (AA1029) | Potency (AS120) | Potency (ATS189) | Potency (ATS95) | Potency (C2A) | Potency (CP185) | Potency (CP191)

CC(C)(C)C(=O)NCCCC(=O)O
inactive: activity, negative = inhibition ([2]; parasite line A) 13.3% | activity, negative = inhibition ([2]; parasite line B) -4.47% | Potency (3D7) | Potency (7G8) | Potency (AA1029) | Potency (AS120) | Potency (ATS189) | Potency (ATS95) | Potency (C2A) | Potency (CP185) | Potency (CP191)

CCCCc1ncc(/C=C(\Cc2cccs2)C(=O)O)n1Cc1ccc(C(=O)O)cc1
inactive: activity, negative = inhibition ([2]; parasite line A) 6.94% | activity, negative = inhibition ([2]; parasite line B) 4.94% | Potency (3D7) | Potency (7G8) | Potency (AA1029) | Potency (AS120) | Potency (ATS189) | Potency (ATS95) | Potency (C2A) | Potency (CP185) | Potency (CP191)

NC(=O)c1ncn([C@@H]2O[C@H](CO)[C@@H](O)[C@H]2O)c1N
-0.555: Z-AUC ([1]; measured here: PEO4 Z-AUC)
-0.745: Z-AUC [1, 12]
inactive: Z-AUC [1] -0.269

NC(=O)NNc1ccccc1
inactive: activity, negative = inhibition ([2]; parasite line A) -7.35% and 18% | activity, negative = inhibition ([2]; parasite line B) 13.9% and 11.9% | Potency (3D7) | Potency (7G8) | Potency (AA1029) | Potency (AS120) | Potency (ATS189) | Potency (ATS95) | Potency (C2A) | Potency (CP185) | Potency (CP191)

CCOC(=O)c1ccc(O)cc1
inactive: activity, negative = inhibition ([2]; parasite line A) 6.51% | activity, negative = inhibition ([2]; parasite line B) -7.49% | Potency (3D7) | Potency (7G8) | Potency (AA1029) | Potency (AS120) | Potency (ATS189) | Potency (ATS95) | Potency (C2A) | Potency (CP185) | Potency (CP191)

O=C1Nc2ccc(Cl)cc2[C@@](C#CC2CC2)(C(F)(F)F)O1
inactive: Z-AUC [1] -0.995 and -0.662
-0.62 and -0.612: Z-AUC ([1]; measured here: PEO4 Z-AUC)
-0.432 and 0.539: Z-AUC [1, 12]

CC12CCC(CC1)C(C)(C)O2
inactive: outcome [3] | outcome [10] | outcome [4] | outcome [11] | max response [5] -1.5% | outcome [6] | outcome [7] | outcome [8] | outcome [9] | activity, negative = inhibition ([2]; parasite line A) 9.21% | activity, negative = inhibition ([2]; parasite line B) -14.4% | Potency (3D7) | Potency (7G8) | Potency (AA1029) | Potency (AS120) | Potency (ATS189) | Potency (ATS95) | Potency (C2A) | Potency (CP185) | Potency (CP191)

COc1cc(C)c(Cc2cnc(N)nc2N)cc1OC
active: Potency ([2]; parasite line A) 4.47 µM | Potency ([2]; parasite line B) 11.2 µM | Potency (3D7) 11.2 µM
inactive: Potency (7G8) | Potency (AA1029) | Potency (AS120) | Potency (ATS189) | Potency (ATS95) | Potency (C2A) | Potency (CP185) | Potency (CP191)

Oc1cccc(O)c1
inactive: activity, negative = inhibition ([2]; parasite line A) 9.04% | activity, negative = inhibition ([2]; parasite line B) 15.9% | Potency (3D7) | Potency (7G8) | Potency (AA1029) | Potency (AS120) | Potency (ATS189) | Potency (ATS95) | Potency (C2A) | Potency (CP185) | Potency (CP191)

Cc1cccc(Nc2cc(Cl)nc(SCC(=O)O)n2)c1C
inactive: activity, negative = inhibition ([2]; parasite line A) 11.5% | activity, negative = inhibition ([2]; parasite line B) 13.9% | Potency (3D7) | Potency (7G8) | Potency (AA1029) | Potency (AS120) | Potency (ATS189) | Potency (ATS95) | Potency (C2A) | Potency (CP185) | Potency (CP191)

O=Cc1ccccc1C=O
inactive: activity, negative = inhibition ([2]; parasite line A) -1.21% | activity, negative = inhibition ([2]; parasite line B) 5.64% | Potency (3D7) | Potency (7G8) | Potency (AA1029) | Potency (AS120) | Potency (ATS189) | Potency (ATS95) | Potency (C2A) | Potency (CP185) | Potency (CP191)

NC(CSCC(=O)O)C(=O)O (stereo not given)
inactive: activity, negative = inhibition ([2]; parasite line A) -7.77% | activity, negative = inhibition ([2]; parasite line B) -0.351% | Potency (3D7) | Potency (7G8) | Potency (AA1029) | Potency (AS120) | Potency (ATS189) | Potency (ATS95) | Potency (C2A) | Potency (CP185) | Potency (CP191)

O=c1cc[nH]c(=S)[nH]1
inactive: activity, negative = inhibition ([2]; parasite line A) 1.45% | activity, negative = inhibition ([2]; parasite line B) 6.46% | Potency (3D7) | Potency (7G8) | Potency (AA1029) | Potency (AS120) | Potency (ATS189) | Potency (ATS95) | Potency (C2A) | Potency (CP185) | Potency (CP191)

O=c1cc(CO)occ1O
inactive: activity, negative = inhibition ([2]; parasite line A) 1.47% | activity, negative = inhibition ([2]; parasite line B) -0.837% | Potency (3D7) | Potency (7G8) | Potency (AA1029) | Potency (AS120) | Potency (ATS189) | Potency (ATS95) | Potency (C2A) | Potency (CP185) | Potency (CP191)
